The whole screen tested about 2,300 compounds, of which about 1,500 (65%) were called active. The rule behind the calls is not given here. So high a share suggests a set chosen from earlier hits. These entries were drawn from the full list.
Test: PubChem AID 2252
Conditions: THP-1 viability, CellTiter-Glo luminescence, 72 h; min viability: minimum viability across concentrations, concentration not given here; series mostly up to 50 µM

Compound | outcome
COCCn1nnnc1C(c1cccc(OC)c1OC)N1CCN(C2CCCCC2)CC1 (centres undefined) | inactive
O=C(O)C1CCCCC1C(=O)NCCc1ccncc1 (centres undefined) | inactive
O=C(Nc1nccs1)c1ccc(Cl)cc1[N+](=O)[O-] | inactive
Cc1ccc2c(c1)C1CN(C)CCC1N2C(=O)COc1ccccc1F (centres undefined) | inactive
CCc1nc(C)ccc1OCC(=O)NCCCN(C)C | inactive
CN1C(=O)NC(c2cccc(O)c2)C(C(=O)c2cccs2)C1(O)C(F)(F)F (centres undefined) | inactive
Cc1cccc(N2C(=O)CS/C2=N\NC(=O)c2ccc(Br)cc2)c1C | inactive
N#Cc1nc(Cc2cccc3ccccc23)oc1NCCCN1CCOCC1 | inactive
Cc1ccc(/C=N/NC(=O)Cc2cccn2C)cc1 | inactive
O=C(Cc1ccccc1)NCC(=O)Nc1cccc(Cl)c1 | inactive
CC(=O)c1ccc(NC(=O)CN2CCCCCC2)cc1 | inactive
CSC(=Nc1ccc(Cl)cc1)N[n+]1ccccc1 | inactive
CC(=O)Nc1ccc(S(=O)(=O)Nc2nc3ccccc3nc2Nc2cccc(S(N)(=O)=O)c2)cc1 | inactive
COCCNC(=O)c1cccc(OC2CCN(Cc3ccccc3C)CC2)c1 | inactive
Cc1ccc(C(=O)N/N=C\c2sccc2C)cn1 | inactive
CN(C)CCCOC(=O)c1sc2ccccc2c1Cl | inactive
COc1c2ccccc2nc2ccccc12 | inactive
CCn1cc(C(=O)O)c(=O)c2cc(F)c(N3CCN(C(=S)NC(=O)c4ccc(Br)cc4)CC3)cc21 | inactive
O=C(NCc1ccccc1)N[C@@H](Cc1c[nH]c2ccccc12)C(=O)O | inactive
CCn1cc(C(=O)NCCO)c(=O)c2cc(F)c(N3CCN(C)CC3)cc21 | inactive
CCn1nnnc1NCc1cccc(Cl)c1 | inactive
O=C(O)c1cn(-c2ccc(F)cc2)c2cc(Cl)c(F)cc2c1=O | inactive
COc1cccc(NC(=O)CSc2nncn2-c2ccccn2)c1 | inactive
O=C(NC1CC1)C1CCN(C2CCN(C(=O)Cc3ccc(F)cc3)CC2)CC1 | inactive
O=C(NC(CO)C(O)c1ccc([N+](=O)[O-])cc1)C(Cl)Cl (centres undefined) | inactive

Compound | outcome
CN1CCCN(S(=O)(=O)c2ccc3ccccc3c2)CC1 | inactive
NS(=O)(=O)OCCCc1ccc(C(F)(F)F)cc1 | inactive
N#CCC(=O)N/N=C/c1ccccc1Cl | inactive
COc1ccc(-c2nc3ccc(C(=O)NCC(OC)OC)cc3nc2-c2ccc(OC)cc2)cc1 | inactive
Cc1cc(C)c(S(=O)(=O)Nc2ccccc2C(=O)OCC(=O)NCc2ccccc2)c(C)c1 | inactive
CCOC(=O)c1cccc(NC(=O)c2cccs2)c1 | inactive
Cc1ccc(NC(=O)c2cc(NC(=O)CCCC(=O)O)ccc2Cl)cc1Cl | inactive
O=C(CCCOc1ccc(Cl)cc1Cl)NNC(=O)C1CCC1 | inactive
CCCCN1/C(=C/c2cccc[n+]2C)Sc2cc(NC(C)=O)ccc21 | inactive
CC(C)CC(=O)N1CCN(C(=O)CCC2CCCC2)CC1 | inactive
O=C(NCc1cccnc1)C1c2ccccc2C(=O)N1Cc1ccccc1 (centres undefined) | inactive
O=Cc1ccc(O)cc1O | inactive
CCC(C)NC(=O)c1cn(CC)c2cc(N3CCN(C)CC3)c(F)cc2c1=O (centres undefined) | inactive
Cc1ccn2cc(-c3ccc4c(c3)NC(=O)CO4)nc2c1 | inactive
O=C(CN(C(=O)CNS(=O)(=O)c1ccccc1)C1CCCC1)NCc1ccco1 | inactive
O=c1[nH]cc(N=Cc2cc([N+](=O)[O-])ccc2O)c(=O)[nH]1 | inactive
CC(Sc1nc2ccccc2o1)C(=O)O (centres undefined) | inactive
Cc1cc(C)cc(CSc2nnc(C)c(=O)[nH]2)c1 | inactive
CCCCN(C)C(=O)c1ccc(S(=O)(=O)N2CCOCC2)cc1 | inactive
COc1ccc(-c2nnn(-c3ccc(Cl)cc3Cl)c2N)cc1 | inactive
Cc1cc(C)c2c(N)c(C(=O)c3ccc(Cl)c(Cl)c3)sc2n1 | inactive
Cn1c(-c2ccc(CN3CCCCC3)o2)nc2ccccc21 | inactive
O=C(NCC1CCCO1)c1cc2ccccc2oc1=O (centres undefined) | inactive
CN(C)C(=O)CSc1nnc(Cc2ccc([N+](=O)[O-])cc2)o1 | inactive
CSc1nc2ccc(Cl)cc2[nH]1 | inactive

Compound | outcome
Cn1cc(S(=O)(=O)NCC2CCCO2)c(=O)n(C)c1=O (centres undefined) | inactive
CN1C2=CC=CC=CC2=[N+](C)C12C=CC(=[N+]([O-])[O-])C=C2[N+](=O)[O-] (centres undefined) | inactive
Cc1cc(N2CCCCC2)c(F)cc1[N+](=O)[O-] | inactive
O=C(N/N=C/c1ccc(-c2ccc(Br)cc2)o1)c1ccc2c(c1)OCO2 | inactive
Cc1ccc(-n2ncc3c(=O)[nH]cnc32)c(C)c1 | inactive
CC(=O)N1CSCC1C(=O)N1CCN(c2ccc(N3CCOCC3)nn2)CC1 (centres undefined) | inactive
CCCCNC(=O)NS(=O)(=O)c1ccc(C(=O)OC)o1 | inactive
O=C(c1cccs1)N1CCC(N2CCN(c3ccccc3)CC2)CC1 | inactive
N#Cc1c(/N=C/c2cccs2)sc2c1CCCCC2 | inactive
Cc1ccc(NC(=O)CCNC(=O)c2ccccc2)cc1F | inactive
Cc1c(/C=N/NC(=O)c2sc3ccccc3c2Cl)cnn1C | inactive
Cc1cc(C)cc(N(C(=O)CNC(=O)c2cccs2)C(C(=O)NC2CCCC2)c2cccnc2)c1 (centres undefined) | inactive
CC(C)OC(=O)Cn1c(=O)sc2ccccc21 | inactive
CC(=O)Nc1cccc(NS(=O)(=O)Cc2ccc(Cl)cc2)c1 | inactive
COc1ccc(C(=O)NNS(=O)(=O)c2ccccc2)cc1OC | inactive
O=C(NCc1ccccc1)c1ccc(CNc2c(N3CCCC3)c(=O)c2=O)cc1 | inactive
C[C@H]1COc2c(N3CCN(C)CC3)c(F)cc3c(=O)c(C(=O)O)cn1c23 | inactive
CCCCc1cc(=O)oc2cc(C)cc(OCC(=O)NCC3CCC(C(=O)O)CC3)c12 (centres undefined) | inactive
Cc1ccc(CNC(=O)CCC(=O)Nc2nnc(C)s2)cc1 | inactive
CCOc1cc(S(=O)(=O)N2CCN(CC)CC2)ccc1Cl | inactive
O=C(NCc1ccc2c(c1)OCO2)c1ccc2c(c1)C(=O)N(Cc1cccnc1)C2=O | inactive
CCOC(=O)C1CCN(C(=O)CCc2nc3ccccc3[nH]2)CC1 | inactive
NS(=O)(=O)c1ccc(CCNS(=O)(=O)c2cccc(C(=O)O)c2)cc1 | inactive
O=C(NC(=O)c1ccccc1)OCC1CCCN2CCCCC12 (centres undefined) | inactive

Reference: PubChem BioAssay AID2252 (Southern Research Specialized Biocontainment Screening …, 2010)
